High-throughput results: PubChem BioAssay, National Center for Advancing Translational Sciences (NCATS)
The list is not random: actives were taken first. Their share in the collection is about 2.4%.
D2 PAM-1: Beta-Arrestin HTS for Positive Allosteric Modulators of the Human D2 Dopamine Receptor: Potentiators; D(2) dopamine receptor (Homo sapiens), P14416; DiscoveRx D2 beta-arrestin cells, luminescence, 90 min; 100% = 57 uM dopamine signal; potentiation, % (concentration not given with the values); 360,000 tested, 0.23% active; in the data active = potentiation above about 50%; inconclusive = mostly about 30% to 49%
Target sequence (P14416 whole entry, looked up): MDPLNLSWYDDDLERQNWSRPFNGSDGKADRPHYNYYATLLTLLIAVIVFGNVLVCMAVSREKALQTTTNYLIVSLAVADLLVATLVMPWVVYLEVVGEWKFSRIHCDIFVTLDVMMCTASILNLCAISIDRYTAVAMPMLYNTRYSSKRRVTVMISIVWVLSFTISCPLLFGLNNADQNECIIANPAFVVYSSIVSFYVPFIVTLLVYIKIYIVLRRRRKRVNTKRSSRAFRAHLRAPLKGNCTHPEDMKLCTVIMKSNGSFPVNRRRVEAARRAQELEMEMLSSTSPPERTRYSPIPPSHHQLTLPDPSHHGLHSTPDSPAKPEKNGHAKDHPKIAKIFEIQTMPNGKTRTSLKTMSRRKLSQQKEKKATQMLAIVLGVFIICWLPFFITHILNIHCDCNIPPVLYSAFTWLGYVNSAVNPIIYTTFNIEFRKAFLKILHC
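PathHunter D2 cells, attached overnight at 37 deg C, received compound in DMSO plus dopamine at EC20 (50 nM final) for 90 min at 37 deg C. Beta-arrestin recruitment was read as luminescence after 1 h with detection reagent at ambient temperature.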
D2 PAM-2: HTS Assay for Positive Allosteric Modulators of the Human D2 Dopamine Receptor: Primary Screen for Potentiators | HEK293 T-REx D2, calcium flux, EC20 dopamine potentiation | potentiation, % at 10 µM | AID 485347, 2010 | 340,000 tested, 0.34% active | D(2) dopamine receptor (Homo sapiens), P14416;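 active = potentiation over 3 SD above the plate norm, cut at about 30% in these data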; also: 0% is about no effect
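Primary screen. Calcium kinetics in induced HEK293 T-REx D2 cells: compound pre-addition 180 s, EC20 dopamine, 180 s more.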
D2 antagonist: HTS Assay for Allosteric Antagonists of the Human D2 Dopamine Receptor: Primary Screen for Antagonists; D(2) dopamine receptor (Homo sapiens), P14416; HEK293 TREx D2 cells, calcium flux, dopamine EC80; inhibition, % at 10 µM; 340,000 tested, 2% active; AID 485344, 2010; in the data active = inhibition above about 30%; inactive = below that, where a call was filed; also: 0% is about no effect
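Measurement of antagonist activity uses fluorescent calcium dye in inducible HEK293 T-REx D2 cells: 10 s baseline, compound addition with 180 s read, EC80 dopamine addition with a further 180 s read.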
D2 ag-1: HTS Assay for Allosteric Agonists of the Human D2 Dopamine Receptor: Primary Screen for Agonists; D(2) dopamine receptor (Homo sapiens), P14416; HEK293 T-REx D2 cells, calcium flux agonist mode; activation, % at 2 µM; 340,000 tested, 0.53% active;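 active = activation over 3 SD above normal in the single-dose calcium agonist read, cut at about 30% in these data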; also: 0% is about no effect
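Agonism is scored from calcium flux in a force-coupled, inducible HEK293 cell line expressing D2, read kinetically for 180 s after compound addition against dopamine controls.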
D2 ag-2: Beta-Arrestin HTS for Positive Allosteric Modulators of the Human D2 Dopamine Receptor: Agonists. D(2) dopamine receptor (Homo sapiens), P14416. DiscoveRx PathHunter D2 beta-arrestin, luminescence, 90 min; 100% = 57 uM dopamine signal. activation, % (test concentration not listed). 360,000 tested, 0.084% active; in the data active = activation above about 40%; inconclusive = between about 15% and that limit
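Agonist mode: compounds alone added to overnight-plated D2 PathHunter cells for 90 min at 37 C, with 57 uM final dopamine (EC100) defining full response. Beta-arrestin recruitment detected by chemiluminescent reagent, read after 1 h at ambient temperature.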
D3 ag: qHTS of D3 Dopamine Receptor Agonist: D3 Dopamine Receptor B-arrestin Agonist Confirmatory Assay. shares compounds with D2 ag-1. DiscoveRx D3 beta-arrestin cells, luminescence, 90 min. 2,300 tested, 4% active. Potency, µM (doses to about 76.9 µM), inactives show top-dose activation, actives largely listed as activators;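 also: potency is read from the fitted curve at half-maximal effect; 100% = dopamine control response; nearly all actives have a fitted effect of over 70% in size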
D2 ag-3: qHTS of D3 Dopamine Receptor Agonist: D2 Dopamine Receptor B-arrestin Agonist Counterscreen. shares compounds with D2 ag-1. AID 720507, 2013. DiscoveRx PathHunter D2 beta-arrestin, luminescence, 90 min; response scale: percent relative to full dopamine signal. 2,300 tested, 5.9% active. Potency, µM (series often up to 76.9 µM), for inactives: top-dose activation, actives largely listed as activators; also: potency is read from the fitted curve at half-maximal effect; % of control where 0% means no effect; nearly all actives have a fitted effect of over 70% in size
* hit, by the source's call; ? = inconclusive; · = not tested or not shown. Unless noted, calls follow the shape of the dose curve; as a rule, active = well fitted activation curve with a large enough effect; inconclusive = small, poorly fitted or top-dose-only effect; inactive = flat fitted curve, though single readings scatter.

SMILES | D2 PAM-1 | D2 PAM-2 | D2 antagonist | D2 ag-1 | D2 ag-2 | D3 ag | D2 ag-3
COc1ccc(S(=O)(=O)NCc2cccn2Cc2cccc(C)c2)cc1OC | · | 0 | · | -3 | · | · | ·
COc1ccccc1OC(=O)CCN1c2ccccc2Sc2ccccc21 | 7 | 1 | -3 | -1 | 2 | · | ·
COc1ccc(N2CCN(c3oc(/C=C/c4ccccc4OC)nc3C#N)CC2)cc1 | · | 6 | · | -1 | · | · | ·
O=C(CN1CCN(C/C=C/c2ccccc2)CC1)NC(=O)NC1CCCCC1 | -15 | -34 | 71* | 23 | 1 | 17% | 11%
CCCCCCCC/C=C\CCCCCCCC(=O)NCCc1ccc(O)c(O)c1 | ? | 7 | 57* | 39* | 100* | 4µM* | 16µM*
Cc1cc(N/N=C/c2ccccc2[N+](=O)[O-])nc(-n2nc(C)cc2C)n1 | 0 | -15 | -10 | 34* | -6 | -6% | -3%
CCOCCc1nnc(NC(=O)C(=O)c2cc(C)n(-c3ccc(C)cc3C)c2C)s1 | · | -19 | · | -1 | · | · | ·
C/C(CC1(O)C(=O)N(Cc2ccccc2)c2ccccc21)=N\O (stereo not given) | -14 | -10 | 25 | 0 | -2 | · | ·
CC(C)CC1=NN2C(=N)/C(=C\c3coc4ccccc4c3=O)C(=O)N=C2S1 | 4 | 2 | -4 | 13 | 3 | · | ·
CC(C)NC(=O)Cc1ccc(Br)cc1 | 6 | 4 | 4 | 1 | -1 | · | ·
COc1ccc(-c2nn(-c3ccccc3C)cc2CNCc2cccnc2)cc1F | -8 | -25 | 39* | -2 | -2 | · | ·
Cc1ncoc1C(=O)N1CCCC(N2CCN(c3ccccc3F)CC2)C1 (stereo not given) | -26 | -12 | 1 | 36* | -3 | -14% | -2%
O=c1[nH]cc(NCCc2ccccc2)c(=O)[nH]1 | -3 | -14 | -19 | 38* | 0 | 11% | 13%
COc1ccc(C(C)C)cc1S(=O)(=O)NCc1ccccn1 | 0 | 6 | -12 | 0 | -4 | · | ·
CC(C)c1ccc(NC(=S)N(C)CCc2ccccn2)cc1 | -8 | -11 | 36* | 21 | -2 | -4% | -1%
COc1ccc(N2CCN(CCCNC(=O)c3cnn(-c4ccc(C)cc4)c3-n3cccc3)CC2)cc1 | · | 1 | · | -1 | · | · | ·
CCCSCCCNC(=O)c1ccccc1NC(=O)C1=CSCCO1 | -7 | -7 | 7 | 28 | -1 | 2% | -1%
CC(C)c1cccc(-c2ccc3c(c2)S(=O)(=O)c2cccc(C(=O)O)c2C3=O)c1 | -14 | -7 | -2 | -1 | -4 | -1% | 0%
COc1ccc([C@H]2CC(=O)C=C(c3ccc4cc[nH]c4c3)C2)cc1 | -3 | -4 | 0 | -1 | -2 | 2% | -2%
CC(C)SCCCCOc1ccc2ccccc2c1 | -4 | -10 | -23 | 2 | -1 | -23% | 1%
O=S(=O)(c1ccc(F)cc1)N1CCc2ccccc21 | 7 | 3 | 36* | 8 | 1 | 4% | 2%
Clc1ccc(CN2CCN(c3ncccn3)CC2)cc1Cl | 20 | -35 | 77* | 80* | 65* | ? | 14µM*
COc1ccccc1NS(=O)(=O)c1ccc(C(=O)N2CCCC(C(F)(F)F)C2)cc1 (stereo not given) | -5 | -15 | 13 | -1 | 0 | 2% | -2%
